PubChem BioAssay (NCI)
Compounds without any hit were thinned out: in the full panel of roughly 83,000, 20% have a hit.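 Testing used 96-well plates and a 48-hour single-concentration exposure. Example: -40 means 40% of the starting cells died.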 A number with no mark means an inactive call. Activity calls are given as the source filed them. How the source made its calls: active means growth percent below 10; inactive means the rest.

These compounds were tested on HL-60(TB) leukemia (assay: NCI-60 one-dose screen, 48 h (100 = growth as untreated, 0 = no growth, -100 = all killed)). Details: 10 µM unless noted.
For `Cc1nn(-c2ccc(Cl)cc2)c(=O)n1CCOc1ccccc1Cl`, the growth was 106%.
`COC(=O)[C@@H]1CCCN1C(=O)[C@@H]1CCCN1C(=O)[C@H](Cc1ccccc1)NC(=S)Nc1cc(C(F)(F)F)cc(C(F)(F)F)c1` showed a growth of 55.7%.
For `C[C@@H](Oc1cc(-c2cnn(C3CCNCC3)c2)cnc1N)c1c(Cl)ccc(F)c1Cl`, the growth was -59.4% (active).
For `COc1cc(/C=C(\C#N)C(=O)c2ccccc2)ccc1OCc1ccccc1`, the growth was 103%.
`O=C1CS/C(=N/c2nnc(-c3ccc(O)cc3)s2)N1` showed a growth of 98.8%.
Work on `CC1(C)OCC(COC(c2ccccc2)(c2ccccc2)c2ccccc2)O1` (stereo not given) yielded a growth of 99.9%.
For `COc1ccc(/C=C(/C(=O)N2CCCCC2)c2cc(OC)c(OC)c(OC)c2)cc1`, the growth was -17.5% (active).
Compound `Cc1c(C(=O)Nc2nc(-c3ccccc3)cs2)nnn1-c1ccccc1Br` has a growth of 36.9% [50 µM].
Compound `CN(C)c1ccc(/C=C2\C=C(c3ccccc3)N(CCc3ccccc3)C2=O)cc1` has a growth of 74.5%.
`Brc1ccc(-c2cn3ccnc3c(-c3ccc(Br)cc3)n2)cc1` was tested, and the growth was 30.2%.
`S=C1CC(=S)NC(=S)N1` was tested, and the growth was 131%.
`CCC1(CC)NC(=O)c2c(c3ccc(Cl)c(Cl)c3n2C)C1C#N` (stereo not given) was tested, and the growth was 91.3%.
Compound `Cn1c(=O)c2c(nc(N/N=C/c3ccccc3Cl)n2C)n(C)c1=O` has a growth of 91.6%.
Work on `CC1CCC(C)N(C)C1` (stereo not given) yielded a growth of 96.2%.
Compound `COC(=O)C1Cc2ccccc2CN1C(=O)c1ccc2c(c1)Cc1ccccc1-2` (stereo not given) has a growth of 13.4% [50 µM].
